Read-out in assay [1]: xenobiotic metabolism (CYP1A1), CYP1A1 (gene 1543)
In words: CLD_CYP1A1_6hr: CellzDirect (CLD) Gene Expression Assay for xenobiotic metabolism (CYP1A1) at 6 hours (AID 2283661).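 On AC50: potency for transcript induction above DMSO vehicle baseline.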 A digest of the protocol:
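Primary human hepatocytes from two donors, compound versus 0.2% DMSO vehicle. CYP1A1 mRNA measured 6 h after dosing by quantitative nuclease protection assay with chemiluminescent read-out; induction fitted relative to DMSO, cytotoxicity flagged by microscopy.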

Read-out in assay [2]: xenobiotic metabolism (CYP1A2), CYP1A2 (gene 1544)
Kind of assay: CLD_CYP1A2_6hr: CellzDirect (CLD) Gene Expression Assay for xenobiotic metabolism (CYP1A2) at 6 hours (AID 2283663).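 On AC50: potency is for induction meaning a rise in mRNA above DMSO.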 The gist of the method: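 Primary human hepatocytes from two donor preparations, dosed daily with multiple concentrations in 0.2% DMSO and harvested at 6 h. CYP1A2 mRNA induction measured by chemiluminescent qNPA, gain of signal fitted against DMSO; cytotoxicity flagged morphologically.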

Assay [3] is described as follows: Tanguay_ZF_120hpf_TR_legacy: (Legacy) Oregon State University Tanguay Lab 120 Hour Post-fertilization zebrafish Assay for Touch Response (AID 2283667). A digest of the protocol: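 Tropical 5D wild-type zebrafish embryos statically exposed to 120 hpf at 28°C, sealed and dark-covered, 0.64% DMSO final; touch response scored as present/absent by brightfield microscopy at 120 hpf. Trimethyltin chloride 5 uM positive control; dead embryos not scored.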

Read-out in assay [4]: organic anion transporter (SLCO1B1), SLCO1B1 (gene 10599)
In words: CLD_SLCO1B1_6hr: CellzDirect (CLD) Gene Expression Assay for organic anion transporter (SLCO1B1) at 6 hours (AID 2283668).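 Further: active means mRNA induction above DMSO baseline.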 The gist of the method: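 Primary human hepatocytes dosed daily with test chemicals (multiple concentrations) in 0.2% DMSO vehicle; harvested at 6 h. SLCO1B1 mRNA quantified by qNPA chemiluminescence, fitted as gain-of-signal versus DMSO; cytotoxicity from phase-contrast morphology flagged alongside.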

Read-out in assay [5]: glucuronosyltransferase (UGT1A1), UGT1A1 (gene 54658)
Kind of assay: CLD_UGT1A1_6hr: CellzDirect (CLD) Gene Expression Assay for glucuronosyltransferase (UGT1A1) at 6 hours (AID 2283672). A digest of the protocol:
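Primary human hepatocytes from two donor preparations, dosed with fresh solutions in 0.2% DMSO, harvested at 6 h. UGT1A1 mRNA measured by qNPA chemiluminescence; induction fitted upward versus DMSO.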

Assay [6] in a line: CCTE_Padilla_ZF_144hpf_TERATOSCORE: (Legacy) CCTE's 144 Hour Post-fertilization zebrafish Assay Teratoscore, Padilla Lab (AID 2283679; active means hit-call score of the fitted dose curve at least 0.9, where 1 is the maximum; inactive means score below 0.9;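 on AC50: zebrafish embryos with chorions exposed by immersion from 6-8 hpf to 5 dpf with daily renewal; teratogenicity score from eye scoring of death hatching and malformations at 144 hpf; higher score means more developmental defects relative to DMSO baseline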). A digest of the protocol: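 Larvae scored by eye at 144 hpf for death, hatching and malformations after a day in clean Hanks'. Before that, daily-renewed exposure at 80 uM (0.4% DMSO, 26C) from roughly 6-8 hpf through 5 dpf, 4 embryos per chemical.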

Read-out in assay [7]: xenobiotic metabolism (CYP1A2), CYP1A2 (gene 1544)
In words: CLD_CYP1A2_24hr: CellzDirect (CLD) Gene Expression Assay for xenobiotic metabolism (CYP1A2) at 24 hours (AID 2283683). A digest of the protocol:
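Primary human hepatocytes from two donor preparations dosed daily with multiple concentrations of chemical, 0.2% DMSO vehicle. CYP1A2 mRNA at 24 h quantified by qNPA chemiluminescence; gain of signal analyzed relative to DMSO. Cytotoxicity flagged by phase-contrast morphology.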

Read-out in assay [8]: ABC Transporter (ABCB1), ABCB1 (gene 5243)
Kind of assay: CLD_ABCB1_24hr: CellzDirect (CLD) Gene Expression Assay for ABC Transporter (ABCB1) at 24 hours (AID 2283684). The gist of the method:
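Primary human hepatocytes, two donor preparations, dosed daily with fresh solutions; vehicle 0.2% DMSO; harvested at 24 h. ABCB1 mRNA measured by quantitative nuclease protection assay (chemiluminescence); morphology-based cytotoxicity annotated.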

Read-out in assay [9]: Cytochrome P450 2B6 (Homo sapiens) (UniProt P20813)
Kind of assay: CLD_CYP2B6_24hr: CellzDirect (CLD) Gene Expression Assay for xenobiotic metabolism (CYP2B6) at 24 hours (AID 2283686). The gist of the method: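 Primary human hepatocytes dosed daily for two days with fresh solutions, harvested at 24 hours; mRNA induction quantified by qNPA chemiluminescence, gain of signal vs 0.2% DMSO vehicle. Cytotoxicity annotated from phase-contrast morphology.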

Read-out in assay [10]: Cytochrome P450 3A4 (Homo sapiens) (UniProt P08684)
Kind of assay: CLD_CYP3A4_24hr: CellzDirect (CLD) Gene Expression Assay for xenobiotic metabolism (CYP3A4) at 24 hours (AID 2283689). A digest of the protocol: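 Primary human hepatocytes from two donors dosed daily with fresh compound for two days, 0.2% DMSO vehicle. CYP3A4 mRNA at 24 hr by qNPA chemiluminescence; gain-of-signal fit versus DMSO, cytotoxicity flagged by morphology.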

The nature of assay [11]: CLD_ACTIN_6hr: CellzDirect (CLD) Gene Expression Assay for Baseline Control (Actin) at 6 hours (AID 2283676).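 Further: active means increased actin mRNA relative to DMSO vehicle.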 The gist of the method: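 Primary human hepatocytes dosed with fresh chemical solutions (vehicle 0.2% DMSO), harvested at 6 h. Actin mRNA quantified by quantitative nuclease protection assay with chemiluminescent read-out, as background control relative to DMSO.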

Read-out in assay [12]: Cytochrome P450 2C9 (Homo sapiens) (UniProt P11712)
In words: CLD_CYP2C9_24hr: CellzDirect (CLD) Gene Expression Assay for xenobiotic metabolism (CYP2C9) at 24 hours (AID 2283688). The gist of the method:
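Primary human hepatocytes from two donor preparations, dosed daily for two days at multiple concentrations; vehicle 0.2% DMSO. CYP2C9 mRNA induction at 24 h measured by qNPA chemiluminescence relative to DMSO; cytotoxicity annotated from morphology.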

Read-out in assay [13]: alkyl and aryl transferase (GSTA2), GSTA2 (gene 2939)
In words: CLD_GSTA2_24hr: CellzDirect (CLD) Gene Expression Assay for alkyl and aryl transferase (GSTA2) at 24 hours (AID 2283693). A digest of the protocol: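 Primary human hepatocytes (two donor preparations) dosed daily for two days with chemicals at multiple concentrations (vehicle 0.2% DMSO); GSTA2 mRNA at 24 h measured by qNPA chemiluminescence, gain-of-signal versus DMSO.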

Assay [14] in a line: CLD_ACTIN_24hr: CellzDirect (CLD) Gene Expression Assay for Baseline Control (Actin) at 24 hours (AID 2283670). A digest of the protocol: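 Primary human hepatocytes dosed over multiple concentrations with 0.2% DMSO vehicle; actin mRNA measured at 24 h by qNPA chemiluminescence. Background control endpoint, fitted as gain of signal versus DMSO.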
Read-out in assay [15]: HMG-CoA synthase (HMGCS2), HMGCS2 (gene 3158)
Kind of assay: CLD_HMGCS2_24hr: CellzDirect (CLD) Gene Expression Assay for HMG-CoA synthase (HMGCS2) at 24 hours (AID 2283691). A digest of the protocol: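 Primary human hepatocytes from two donor preparations, dosed daily with fresh solutions; vehicle 0.2% DMSO, 24 h harvest. HMGCS2 mRNA quantified by qNPA with S1 nuclease digestion and chemiluminescence; gain fitted versus DMSO, cytotoxicity annotated by morphology.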

Assay [16] relates to Thyroperoxidase (TPO), gene 54314. In words: CCTE_Simmons_AUR_rTPO: CCTE's Amplex UltraRed Assay for Thyroperoxidase (TPO) Inhibition, Simmons Lab (AID 2283662).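 Further: potency for loss of signal meaning inhibition of peroxidase activity.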 The gist of the method: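 Rat thyroid microsomal TPO + 25 uM AUR in 200 mM K phosphate; cpd 5 nM–87.5 uM [final], 8 conc, 0.5% DMSO; 300 uM H2O2 starts rxn; 37C dark 30 min; endpoint FI 544/590 nm; n=3.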
Assay [17] is described as follows: CCTE_Simmons_CellTiterGLO_HEK293T: Viability Assessment in CCTE's Assays for Thyroperoxidase (TPO) Inhibition, Simmons Lab (AID 2283665). The gist of the method: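 HEK293T cells in DMEM with 1% FBS were dosed with 8 concentrations (5 nM–87.5 uM final, 0.5% DMSO) for 24 hr at 37C; ATP content was read by CellTiter-Glo luminescence, loss-of-signal versus DMSO, three biological replicates.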
(In ATP-based viability assays light output follows the ATP content of the culture.)

By AC50 is commonly meant the midpoint of the concentration-response curve, whichever way the signal moves.

“And” between values parts separate entries of the source, which are not always exact repeats. Equal entries are not always repeated. Results filed as inconclusive are left out. Some compounds were tested as several samples or in several runs, with calls that do not always agree. The source made the active and inactive calls. How the source made its calls, unless noted: active means hit-call score of the fitted dose curve at least 0.9, where 1 is the maximum; inconclusive means response in the unintended direction; inactive means score below 0.9.

Sequence of Cytochrome P450 3A4 (Homo sapiens) (P08684 whole entry, looked up): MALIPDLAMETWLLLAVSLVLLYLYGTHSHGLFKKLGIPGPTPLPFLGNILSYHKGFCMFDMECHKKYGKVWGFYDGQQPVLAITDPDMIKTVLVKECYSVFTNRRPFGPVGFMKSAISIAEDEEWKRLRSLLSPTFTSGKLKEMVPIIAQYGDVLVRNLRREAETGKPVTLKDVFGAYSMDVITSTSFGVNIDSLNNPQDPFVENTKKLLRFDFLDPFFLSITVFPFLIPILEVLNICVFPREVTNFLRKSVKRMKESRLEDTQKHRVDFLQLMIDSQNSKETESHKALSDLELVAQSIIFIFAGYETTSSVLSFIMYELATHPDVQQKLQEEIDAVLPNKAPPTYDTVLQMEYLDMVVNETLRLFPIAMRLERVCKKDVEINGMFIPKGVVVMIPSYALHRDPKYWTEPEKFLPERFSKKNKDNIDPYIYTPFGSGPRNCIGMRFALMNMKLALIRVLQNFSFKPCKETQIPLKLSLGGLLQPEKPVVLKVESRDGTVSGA

Regarding `CCc1ccc(C(=O)NN(C(=O)c2cc(C)cc(C)c2)C(C)(C)C)cc1`, the AC50 was 7.56 µM (active) in assay [1]; 33.7 µM (active) in [2]; 20 µM (active) in assay [7]; 2.19 µM (active) in [9]; 3.67 µM (active) in [10]. For the same compound, the outcome in assay [3], in [4], in assay [5], in [6] and in assay [8] was inactive.

On to `CC(C)OC(=O)Nc1cccc(Cl)c1`, for which the AC50 in [1] was 3.3 µM (active); in assay [2] it was 3.11 µM (active); in [6] it was 72.3 µM (active); in assay [7], 2.34 µM (active); in assay [9], 7.72 µM (active); in [10], 16 µM (active). For the same compound, the compound was classed as inactive in assay [3], in assay [4], in assay [5], in [11], in assay [8] and in assay [12]. Moreover, the compound was called inactive in assay [13].

Take `CNC(=O)Oc1ccccc1OC(C)C`: the outcome in assay [1], in [2], in [3], in assay [4], in assay [14] and in [5] was inactive. Also, the outcome in assay [11], in assay [6] and in [7] was inactive. Moreover, the AC50 was 1.6 µM (active) in [9] and 5.41 µM (active) in assay [10].

Consider `O=C(O)CCCOc1ccc(Cl)cc1Cl`, for which the result in assay [1], in [2], in [3], in assay [4], in assay [14] and in assay [5] was inactive. Also, the compound was classed as inactive in assay [11], in assay [7], in assay [8], in assay [9], in assay [12] and in [10]. For the same compound, the result in assay [15] was inactive. Also, the AC50 in assay [6] is 15.6 µM (active).

With `COP(=S)(OC)Oc1ccc(SC)c(C)c1`, the AC50 is 5.13 µM (active) in assay [1]; 34.3 µM (active) in assay [16]; 5.14 µM (active) in [2]; 16.1 µM (active) in [6]; 9.72 µM (active) in [7]; 20 µM (active) in assay [9]. The call in assay [17], in assay [5] and in [10] was inactive.

Turning to `CC(C)(C)C(O)C(Oc1ccc(Cl)cc1)n1cncn1` (stereo unspecified), the AC50 was 1.55 µM (active) in assay [1]; 41.5 µM (active) and 65.4 µM (active) in assay [3]; 52.6 µM (active) and 46.6 µM (active) and 57.3 µM (active) in [6]; 2.95 µM (active) in assay [7]; 2.51 µM (active) in assay [9]. For the same compound, the compound was classed as inactive in assay [2], in [3], in [5], in assay [11], in [8] and in assay [12]. Also, the compound was called inactive in assay [13].

`O=C(Nc1ccccc1)Nc1cnns1`: the AC50 is 1.87 µM (active) in [1], 43.8 µM (active) in [16], 3.08 µM (active) in assay [2] and 6.13 µM (active) in [7]. The compound was called inactive in assay [17], in assay [3], in [4], in [5], in assay [11] and in assay [6].

In the case of `O=[N+]([O-])/N=C1\NCCN1Cc1ccc(Cl)nc1`, the call in [1], in assay [2], in assay [3], in assay [4], in assay [14] and in assay [5] was inactive. Also, the compound was called inactive in [6], in [8], in assay [9], in assay [10], in [15] and in assay [13].
